# Reference: PubChem BioAssay (NCATS)
# Where “and” joins values, the source holds several entries; their conditions need not be identical. Equal values may be shown once. Records with an inconclusive call do not appear. Unmarked numbers belong to inactive results. Calls of active or inactive are those of the source. Calls follow the shape of the dose curve; as a rule, active = well fitted inhibition curve with a large enough effect; inconclusive = small, poorly fitted or top-dose-only effect; inactive = flat fitted curve, though single readings scatter.
# Assays:
# [1] = Drug repurposing screens with cells derived from glioblastoma tumor samples (AID 1345199); settings: GBM patient neurospheres viability, ATP luminescence, 48 h; also: nearly all actives have a fitted effect of over 40% in size
# Method in brief: (§1)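 Four patient lines of CD133+ GBM neurospheres were screened at several concentrations; hits were retested in those lines plus three slower-growing GBM lines, using 48-hour treatment and ATP-based viability.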
# astro = control astrocytes; test: as above; settings: viability, ATP luminescence, 48 h; series mostly up to 45.9 µM
# Method in brief: as §1
# [2] = at 45.9 µM (top of the series), tumour line B
# [3] = at 45.9 µM (top of the series), tumour line D
# [4] = at 46.1 µM (top of the series), tumour line C
# [5] = at 46 µM (top of the series), tumour line A
# % is scaled to controls: 0 for no effect and ±100 for the full control effect; potency is read from the fitted curve at half-maximal effect.
smiles,measurement,setting,value
O=C(CCCCCCCCCCCCC1CCCC1)Nc1ccc(S(=O)(=O)c2ccc(NC(=O)CCCCCCCCCCCCC3CCCC3)cc2)cc1,"activity, negative = cell killing",[1]; [2],0.38%
same,"activity, negative = cell killing",[1]; [3],-17.2%
same,"activity, negative = cell killing",[1]; [4],-32.4%
same,Potency,astro,inactive
CC(C)CN(C[C@@H](O)[C@H](Cc1ccccc1)NC(=O)O[C@@H]1CCOC1)S(=O)(=O)c1ccc(N)cc1,"activity, negative = cell killing",[1]; [2],-6.03%
same,"activity, negative = cell killing",[1]; [3],-14.3%
same,"activity, negative = cell killing",[1]; [4],-3.48%
same,Potency,astro,inactive
CC(=NCc1ccccc1)c1ccccc1O,"activity, negative = cell killing",[1]; [2],-12.5%
same,"activity, negative = cell killing",[1]; [3],-14.9%
same,"activity, negative = cell killing",[1]; [4],6.85%
same,Potency,astro,inactive
CN(C)CCC(O)(c1ccccc1)c1ccccc1Cl (stereo not drawn),"activity, negative = cell killing",[1]; [2],-11.1%
same,"activity, negative = cell killing",[1]; [4],-17.6%
same,Potency,[1]; tumour line A,11.2 µM (active)
same,Potency,astro,inactive
CCOc1ccc(S(=O)(=O)O)c2cccnc12,"activity, negative = cell killing",[1]; [2],-12%
same,"activity, negative = cell killing",[1]; [3],-2.86%
same,"activity, negative = cell killing",[1]; [4],-26.7%
same,Potency,astro,inactive
CN[C@H](CC(C)C)C(=O)N[C@H]1C(=O)N[C@@H](CC(N)=O)C(=O)N[C@H]2C(=O)N[C@H]3C(=O)N[C@H](C(=O)N[C@@H](C(=O)O)c4cc(O)cc(O)c4-c4cc3ccc4O)[C@H](O)c3ccc(c(Cl)c3)Oc3cc2cc(c3O[C@@H]2O[C@H](CO)[C@@H](O)[C@H](O)[C@H]2O[C@H]2C[C@](C)(N)C(O)[C@H](C)O2)Oc2ccc(cc2Cl)[C@H]1O (stereo partly drawn),"activity, negative = cell killing",[1]; [2],-21.4% and -13.5%
same,"activity, negative = cell killing",[1]; [3],-14.4% and -8.53%
same,"activity, negative = cell killing",[1]; [4],-11% and 8.66%
same,Potency,astro,inactive
CC(C)C1=CC2=CC[C@@H]3[C@](C)(CCC[C@@]3(C)C(=O)O)[C@H]2CC1,"activity, negative = cell killing",[1]; [2],-3.87%
same,"activity, negative = cell killing",[1]; [3],2.46%
same,"activity, negative = cell killing",[1]; [4],-9.17%
same,Potency,astro,inactive
NC(N)=NCC1COc2ccccc2O1 (stereo not drawn),"activity, negative = cell killing",[1]; [2],-11.5%
same,"activity, negative = cell killing",[1]; [3],-28.1%
same,Potency,[1]; tumour line A,35.5 µM (active)
same,Potency,astro,inactive
N=C(N)c1ccc(/C=C/c2ccc(C(=N)N)cc2O)cc1,"activity, negative = cell killing",[1]; [2],-18.3%
same,"activity, negative = cell killing",[1]; [3],-9.46%
same,"activity, negative = cell killing",[1]; [4],-14.7%
same,Potency,astro,inactive
CC12CCC(C[N+](C)(CCC[N+](C)(C)C)C1)C2(C)C (stereo not drawn),"activity, negative = cell killing",[1]; [2],-11.8%
same,"activity, negative = cell killing",[1]; [3],-25.7%
same,"activity, negative = cell killing",[1]; [4],21.9%
same,Potency,astro,inactive
CCCCCCCCCCCCCCCCCCOCC(COP(=O)([O-])OCC[N+](C)(C)C)OC (stereo not drawn),"activity, negative = cell killing",[1]; [3],-24.7%
same,"activity, negative = cell killing",[1]; [4],-1.43%
same,Potency,[1]; tumour line A,35.5 µM (active)
same,Potency,astro,inactive
CCc1ccc(S(=O)(=O)O)cc1,"activity, negative = cell killing",[1]; [2],3.64%
same,"activity, negative = cell killing",[1]; [3],-9.65%
same,"activity, negative = cell killing",[1]; [4],-22.1%
same,Potency,astro,inactive
CCCCCCCCCCCCCCCCCCCCCC(=O)Nc1ccn([C@@H]2O[C@H](CO)[C@@H](O)[C@@H]2O)c(=O)n1,"activity, negative = cell killing",[1]; [2],-14.5%
same,"activity, negative = cell killing",[1]; [3],-7.79%
same,"activity, negative = cell killing",[1]; [4],-16.8%
same,Potency,astro,inactive
CCOC(=O)Cc1ccc(-c2ccccc2)cc1,"activity, negative = cell killing",[1]; [2],-6.74%
same,"activity, negative = cell killing",[1]; [3],-7.57%
same,"activity, negative = cell killing",[1]; [4],36.2%
same,Potency,astro,inactive
CC/C=C\C/C=C\C/C=C\C/C=C\C/C=C\CCCC(=O)O,"activity, negative = cell killing",[1]; [2],-9.54%
same,"activity, negative = cell killing",[1]; [3],-0.692%
same,"activity, negative = cell killing",[1]; [4],-8.93%
same,Potency,astro,inactive
CN1C(C(=O)Nc2ccccn2)C(=O)c2sc(Cl)cc2S1(=O)=O (stereo not drawn),"activity, negative = cell killing",[1]; [2],-14.7%
same,"activity, negative = cell killing",[1]; [3],-14%
same,"activity, negative = cell killing",[1]; [4],-4.03%
same,Potency,astro,inactive
CC(C)(C)C(=O)OCC(=O)[C@H]1CC[C@H]2[C@@H]3CCC4=CC(=O)CC[C@]4(C)[C@H]3CC[C@]12C,"activity, negative = cell killing",[1]; [2],-7.01%
same,"activity, negative = cell killing",[1]; [3],-7.34%
same,"activity, negative = cell killing",[1]; [4],0.589%
same,Potency,astro,inactive
Cc1ccc(S(=O)(=O)NC(=O)N[C@@H](C)Cc2ccccc2)cc1,"activity, negative = cell killing",[1]; [2],-12%
same,"activity, negative = cell killing",[1]; [3],-19.4%
same,"activity, negative = cell killing",[1]; [4],-17.1%
same,Potency,astro,inactive
CCOC(=O)c1c[nH]c2cc(OCC(C)C)c(OCC(C)C)cc2c1=O,"activity, negative = cell killing",[1]; [2],-9.16%
same,"activity, negative = cell killing",[1]; [3],-17.4%
same,"activity, negative = cell killing",[1]; [5],-29.7%
same,Potency,astro,inactive
NC(=O)c1cc[n+](CC2=C(C(=O)O)N3C(=O)[C@@H](NC(=O)C(c4ccccc4)S(=O)(=O)[O-])[C@H]3SC2)cc1 (stereo partly drawn),"activity, negative = cell killing","[1]; at 20 µM (top of the series), tumour line C",7.27%
same,"activity, negative = cell killing","[1]; at 21.2 µM (top of the series), tumour line B",-0.0366%
same,"activity, negative = cell killing","[1]; at 21.2 µM (top of the series), tumour line D",-7.97%
same,Potency,astro,inactive
C=CC(C)(O)CC/C=C(\C)CCC=C(C)C (stereo not drawn),"activity, negative = cell killing",[1]; [5],-15.8%
O=C1c2ccccc2C(=O)C1c1ccc(F)cc1,"activity, negative = cell killing",[1]; [5],-45.8%
CC(C)(C)CC(C)(C)c1ccc(OCCO)cc1,Potency,[1]; tumour line D,10 µM (active)
C=C1C(CCl)(CCl)C2(Cl)C(Cl)C(Cl)C1(Cl)C2(Cl)Cl (stereo not drawn),Potency,astro,inactive
CCN(CC)CCCC(C)Nc1cc(/C=C/c2ccccc2Cl)nc2cc(Cl)ccc12 (stereo not drawn),Potency,astro,inactive
Cc1cc(-c2ccc(N=Nc3c(S(=O)(=O)O)cc4cc(S(=O)(=O)O)cc(N)c4c3O)c(C)c2)ccc1N=Nc1c(S(=O)(=O)O)cc2cc(S(=O)(=O)O)cc(N)c2c1O,Potency,astro,8.91 µM (active)
CCCCCCCCCCCCCCCCOCCOCCOCCOCCOCCOCCOCCOCCOCCOCCOCCOCCOCCOCCOCCOCCOCCOCCOCCOCCO,Potency,astro,3.16 µM (active)
CCN(CC)CCC(=O)N1c2ccccc2Sc2ccc(C(F)(F)F)cc21,Potency,astro,inactive
